According to PubChem BioAssay (Tox21):
Results filed as inconclusive are left out. Calls of active or inactive are those of the source. Unless noted, calls come from the whole dose curve.

Assays:
[1] = Nuclear factor erythroid 2-related factor 2/antioxidant responsive element (Nrf2/ARE) small molecule agonists: qHTS cell viability counter screen in human keratinocytes (AID 1919968; active = well fitted curve in the direction sought with a large enough effect in the repeat runs; an effect the other way counts as inactive or inconclusive; note: nearly all actives have a fitted effect of over 55% in size)
Outline: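 Cells of the KeratinoSens line were plated at 1,500 per well and left for 5 h before compound transfer from DMSO stocks. After a 23 h incubation (37 C, 5% CO2), CellTiter-Fluor was added. Signal was taken as fluorescence intensity 1 h later.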

[2] = Nuclear factor erythroid 2-related factor 2/antioxidant responsive element (Nrf2/ARE) small molecule agonists: luciferase reporter gene qHTS assay in human keratinocytes (AID 1919969); note: nearly all actives have a fitted effect of over 35% in size
[3] = target: Gonadotropin-releasing hormone receptor (Homo sapiens) (UniProt P30968); experiment: Human gonadotropin-releasing hormone receptor (GnRHR) small molecule agonists, calcium flux assay in GnRHR-HEK293 cells (AID 1920063); note: nearly all actives have a fitted effect of over 35% in size
Outline: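 Compounds dissolved in DMSO are pin-transferred onto dye-loaded GnRHR-HEK293 cells, which were seeded 18 h before at 37 C/5% CO2. Calcium signal is read as fluorescence intensity at 1 s intervals for 3 min.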

[4] = target: KiSS-1 receptor (Homo sapiens) (UniProt Q969F8); experiment: Human kisspeptin (KISS1R) small molecule agonists, calcium flux assay in KISS1R-HEK293 cells (AID 1920064; active = well fitted curve in the direction sought with a large enough effect in the repeat runs; an effect the other way counts as inactive or inconclusive)
Outline: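 Cell line: HEK293, stable human KISS1R. Dye loading 1 h at 37 C after 18 h culture. Read: kinetic fluorescence, 480/540 nm, 3 min at 1 s intervals.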

[5] = G protein-coupled receptor (GPCR) small molecule agonists, calcium flux assay: HEK293 wild type cell line counter screen (AID 1920065)
Outline: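 Tox21 10K compounds, 15 concentrations each in triplicate, pin-transferred in DMSO onto dye-loaded cells; kinetic read at 480/540 nm for 3 min, 1 s intervals.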

[6] = p53 small molecule agonists, cell-based qHTS assay with human liver microsomes (AID 1963577);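 note: p53 response element beta-lactamase reporter cells with liver microsomes plus NADPH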
Outline: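 16 h, 37 C exposure of p53RE-bla cells to compounds with human liver microsomes and NADPH (0.5 mg/mL final each); detection via LiveBLAzer mixture, 2 h dark at room temperature.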

[7] = p53 small molecule agonists, cell-based qHTS assay with rat liver microsomes (AID 1963578)
Outline: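 With rat liver microsomes and NADPH present (0.5 mg/mL final each), p53RE-bla cells are treated with compound for 16 h at 37 C. LiveBLAzer detection mixture is then applied for 2 h at room temperature in the dark.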

[8] = p53 small molecule agonists, cell-based qHTS assay with human liver microsomes: qHTS cell viability counter screen (AID 1963579); note: nearly all actives have a fitted effect of over 45% in size
Outline: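 In this multiplexed counter screen, the reporter plates were subsequently treated with CellTiter-Glo so that cell viability, reflected by luminescence, could be recorded for p53RE-bla cells dosed 16 h with compounds under microsomal activation (HLM and NADPH).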

[9] = p53 small molecule agonists, cell-based qHTS assay with rat liver microsomes: qHTS cell viability counter screen (AID 1963580); note: nearly all actives have a fitted effect of over 45% in size
Outline: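 Cytotoxicity counter screen: intracellular ATP read by CellTiter-Glo luminescence in the p53 reporter wells. HCT-116 p53RE-bla cells were treated for 16 h at 37 C alongside rat liver microsomes and NADPH, each 0.5 mg/mL final.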

[10] = p53 small molecule agonists, cell-based qHTS assay: qHTS cell viability counter screen (AID 1963581); note: nearly all actives have a fitted effect of over 45% in size
Outline: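 ATP content measured by luminescence in HCT-116 p53RE-bla cells treated 16 h at 37 C, same wells as the reporter screen.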

[11] = p53 small molecule agonists, cell-based qHTS assay (AID 1963582; active = well fitted activation curve with a large enough effect in the signal ratio in the repeat runs, not every such curve was filed as active; the % refers to the signal ratio)
Outline: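 16 h compound exposure (37 C) of p53 response element–bla cells, preceded by 5 h recovery at 37 C/5% CO2; read-out via LiveBLAzer B/G FRET substrate, 2 h RT, fluorescence intensity.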

[12] = target: 5-hydroxytryptamine receptor 2A (Homo sapiens) (UniProt P28223); experiment: 5-hydroxytryptamine receptor 2A (HTR2A) small molecule antagonists, cell-based qHTS assay (AID 1963586); note: nearly all actives have a fitted effect of over 45% in size
Outline: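 CHO cells stably expressing human HTR2A were plated for 18 h at 37 C, then loaded with calcium dye for 1 h. Compounds were preincubated 5 min at room temperature before DOI (4 nM solution) was added. Kinetic fluorescence was read for 3 min.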

[13] = target: 5-hydroxytryptamine receptor 2A (Homo sapiens) (UniProt P28223); experiment: 5-hydroxytryptamine receptor 2A (HTR2A) small molecule agonists, cell-based qHTS assay (AID 1963587); note: nearly all actives have a fitted effect of over 30% in size
Outline: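 Kinetic calcium-flux fluorescence (2 min, 1 sec intervals) after compound addition in agonist mode. HTR2A-CHO cells were cultured 18 h, then dye-loaded 1 h at 37 C.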

[14] = target: Muscarinic acetylcholine receptor M1 (Homo sapiens) (UniProt P11229); experiment: Cholinergic receptor muscarinic 1 (CHRM1) small molecule antagonists, cell-based qHTS assay (AID 1963588); note: nearly all actives have a fitted effect of over 40% in size
Outline: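 Compounds were tested at 15 concentrations in three independent runs. Dye-loaded CHRM1-CHO cells were exposed 5 min at room temperature before stimulation by acetylcholine added at 50nM. Intracellular calcium was read kinetically on FDSS for 3 min.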

[15] = target: Muscarinic acetylcholine receptor M1 (Homo sapiens) (UniProt P11229); experiment: Cholinergic receptor muscarinic 1 (CHRM1) small molecule agonists, cell-based qHTS assay (AID 1963589); note: nearly all actives have a fitted effect of over 35% in size
Outline: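 Homogeneous fluorescence calcium flux, agonist mode. Human M1-expressing CHO cells; compound dosed at 15 concentrations, three independent runs; signal sampled every 1 sec.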

[16] = cAMP Responsive Elements (CRE) small molecule agonists, cell-based qHTS assay (AID 1963590)
Outline: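 HEK 293T cells stably bearing CRE-bla were plated at 2,000 cells per well and rested 18 h. Compounds, positive controls or DMSO were added for 3 h at 37 C. LiveBLAzer B/G substrate was then loaded for 2 h at room temperature.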

[17] = cAMP Responsive Elements (CRE) small molecule antagonists, cell-based qHTS assay (AID 1963591; active = well fitted inhibition curve with a large enough effect in the signal ratio in the repeat runs, not every such curve was filed as active; the % refers to the signal ratio)
Outline: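 First, CRE-bla HEK293T cells settled 18 h at 37 C. Next, compound and 0.25 uM final NKH477 were applied for 3 h. Last, LiveBLAzer B/G substrate was loaded for 2 h at room temperature.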

[18] = target: Beta-2 adrenergic receptor (Homo sapiens) (UniProt P07550); experiment: Adrenergic beta2 receptor (ADRB2) small molecule antagonists, cell-based qHTS assay (AID 1963592); note: series mostly up to about 92 µM; nearly all actives have a fitted effect of over 50% in size
Outline: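 Assay format: CHO-ADRB2 cells, 18-20hr seeding at 37C/5% CO2, then compound plus 1nM isoproterenol agonist mix for 0.5hr RT. Homogeneous time-resolved fluorescence cAMP detection after 1hr, expressed as 665/615 nm ratio.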

[19] = target: Beta-2 adrenergic receptor (Homo sapiens) (UniProt P07550); experiment: Adrenergic beta2 receptor (ADRB2) small molecule agonists, cell-based qHTS assay (AID 1963593);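 note: CHO cells stably overexpressing human ADRB2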
Outline: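 CHO cells stably over-expressing ADRB2 were plated overnight at 37C, then dosed with compounds plus a stimulation mix containing 100uM IBMX and 25uM Ro-20-1724 for 0.5hr at room temperature. cAMP was measured by HTRF competition, 1hr.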

[20] = target: D(2) dopamine receptor (Homo sapiens) (UniProt P14416); experiment: Dopamine D2 receptor (DRD2) small molecule agonists, cell-based qHTS assay (AID 1963594); note: nearly all actives have a fitted effect of over 35% in size
Outline: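 cAMP accumulation in DRD2-HEK293 cells measured by HTRF after 1 h detection; compounds added 10 min before NKH477 (200nM […]) forskolin-analogue stimulation, 30 min at room temperature, with Ro20-1724 present at 0.1 mM final.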
% is set by controls: 0 for no effect and ±100 for the full control effect.

Gonadotropin-releasing hormone receptor (Homo sapiens), sequence (P30968 whole entry, looked up): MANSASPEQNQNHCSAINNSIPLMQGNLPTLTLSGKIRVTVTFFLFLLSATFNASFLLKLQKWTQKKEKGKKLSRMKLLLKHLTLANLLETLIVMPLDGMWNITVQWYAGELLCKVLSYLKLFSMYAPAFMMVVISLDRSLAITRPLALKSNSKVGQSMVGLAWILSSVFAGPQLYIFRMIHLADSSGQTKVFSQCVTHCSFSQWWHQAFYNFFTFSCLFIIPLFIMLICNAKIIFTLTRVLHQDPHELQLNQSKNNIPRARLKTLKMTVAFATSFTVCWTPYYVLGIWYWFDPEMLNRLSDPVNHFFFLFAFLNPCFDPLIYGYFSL
D(2) dopamine receptor (Homo sapiens), sequence (P14416 whole entry, looked up): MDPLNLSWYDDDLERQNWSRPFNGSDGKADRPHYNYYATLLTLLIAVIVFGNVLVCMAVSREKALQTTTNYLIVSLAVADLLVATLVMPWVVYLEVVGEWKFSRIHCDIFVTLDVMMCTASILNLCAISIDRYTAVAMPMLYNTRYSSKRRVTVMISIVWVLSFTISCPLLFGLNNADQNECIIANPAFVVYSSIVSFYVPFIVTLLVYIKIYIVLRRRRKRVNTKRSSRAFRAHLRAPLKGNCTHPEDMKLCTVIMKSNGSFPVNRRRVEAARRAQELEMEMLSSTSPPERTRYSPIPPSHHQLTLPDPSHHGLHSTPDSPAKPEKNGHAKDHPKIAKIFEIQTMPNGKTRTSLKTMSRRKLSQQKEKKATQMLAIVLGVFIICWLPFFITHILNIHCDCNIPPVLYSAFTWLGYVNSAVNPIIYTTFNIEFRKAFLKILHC
KiSS-1 receptor (Homo sapiens), sequence (Q969F8 whole entry, looked up): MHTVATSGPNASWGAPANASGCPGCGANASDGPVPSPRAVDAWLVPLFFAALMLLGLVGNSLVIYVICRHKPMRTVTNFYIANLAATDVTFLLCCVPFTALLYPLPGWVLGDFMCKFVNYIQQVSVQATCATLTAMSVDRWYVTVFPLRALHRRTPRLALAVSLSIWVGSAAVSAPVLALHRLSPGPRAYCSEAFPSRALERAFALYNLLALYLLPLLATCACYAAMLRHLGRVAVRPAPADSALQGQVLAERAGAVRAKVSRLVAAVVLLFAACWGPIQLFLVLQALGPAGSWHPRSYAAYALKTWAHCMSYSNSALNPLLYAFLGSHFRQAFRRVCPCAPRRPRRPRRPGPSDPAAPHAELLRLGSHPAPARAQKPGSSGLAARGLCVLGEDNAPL
Beta-2 adrenergic receptor (Homo sapiens), sequence (P07550 whole entry, looked up): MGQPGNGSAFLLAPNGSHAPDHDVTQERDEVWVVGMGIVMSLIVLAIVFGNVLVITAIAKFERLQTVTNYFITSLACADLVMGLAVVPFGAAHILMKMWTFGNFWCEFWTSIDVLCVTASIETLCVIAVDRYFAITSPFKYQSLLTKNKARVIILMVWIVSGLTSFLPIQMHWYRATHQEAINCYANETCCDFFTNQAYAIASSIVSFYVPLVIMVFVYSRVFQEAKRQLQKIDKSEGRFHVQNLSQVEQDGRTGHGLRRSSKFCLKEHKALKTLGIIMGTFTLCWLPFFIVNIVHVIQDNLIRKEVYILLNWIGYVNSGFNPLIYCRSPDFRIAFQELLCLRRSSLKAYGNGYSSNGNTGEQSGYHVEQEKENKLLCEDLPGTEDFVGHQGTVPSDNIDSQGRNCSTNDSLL
Muscarinic acetylcholine receptor M1 (Homo sapiens), sequence (P11229 whole entry, looked up): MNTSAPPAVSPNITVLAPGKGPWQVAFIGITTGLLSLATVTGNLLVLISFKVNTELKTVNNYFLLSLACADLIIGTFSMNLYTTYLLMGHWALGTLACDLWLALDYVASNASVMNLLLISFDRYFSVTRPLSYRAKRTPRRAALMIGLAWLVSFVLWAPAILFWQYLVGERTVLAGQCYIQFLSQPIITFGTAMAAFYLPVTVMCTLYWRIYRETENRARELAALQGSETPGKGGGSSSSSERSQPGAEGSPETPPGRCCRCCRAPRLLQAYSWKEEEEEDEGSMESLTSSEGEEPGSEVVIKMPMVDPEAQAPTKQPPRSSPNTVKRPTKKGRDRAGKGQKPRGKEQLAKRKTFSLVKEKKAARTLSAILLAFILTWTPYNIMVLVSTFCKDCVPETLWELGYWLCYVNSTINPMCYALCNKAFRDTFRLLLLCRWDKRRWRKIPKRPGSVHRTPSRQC
5-hydroxytryptamine receptor 2A (Homo sapiens), sequence (P28223 whole entry, looked up): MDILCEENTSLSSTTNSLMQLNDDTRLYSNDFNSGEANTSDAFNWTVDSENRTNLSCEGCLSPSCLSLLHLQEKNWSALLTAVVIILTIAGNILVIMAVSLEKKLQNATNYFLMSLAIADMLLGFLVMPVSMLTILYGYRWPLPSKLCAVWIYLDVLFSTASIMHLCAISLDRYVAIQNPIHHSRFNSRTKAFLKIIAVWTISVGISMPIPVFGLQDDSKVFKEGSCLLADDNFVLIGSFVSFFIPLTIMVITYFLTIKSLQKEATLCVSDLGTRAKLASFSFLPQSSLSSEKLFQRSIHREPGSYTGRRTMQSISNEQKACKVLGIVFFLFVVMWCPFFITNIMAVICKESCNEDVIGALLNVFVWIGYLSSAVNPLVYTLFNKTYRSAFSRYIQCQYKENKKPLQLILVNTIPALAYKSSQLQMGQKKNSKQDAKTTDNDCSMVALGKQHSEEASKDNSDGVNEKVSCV

[Cl][Nd]([Cl])[Cl]
inactive: Potency [1] | Potency [2] | Potency [3] | Potency [4] | Potency [5] | Potency [6] | Potency [7] | Potency [8] | Potency [9] | Potency [10] | Potency [11] | Potency [12] | Potency [13] | Potency [14] | Potency [15] | Potency [16] | Potency [17] | Potency [18] | Potency [19] | Potency [20]

O=[N+]([O-])c1cncn1CCN1CCOCC1
inactive: Potency [1] | Potency [2] | Potency [3] | Potency [4] | Potency [5] | Potency [6] | Potency [7] | Potency [8] | Potency [9] | Potency [10] | Potency [11] | Potency [12] | Potency [13] | Potency [14] | Potency [15] | Potency [16] | Potency [17] | Potency [18] | Potency [19] | Potency [20]

CCOC(=O)c1ccccc1C
inactive: Potency [1] | Potency [2] | Potency [3] | Potency [4] | Potency [5] | Potency [6] | Potency [7] | Potency [8] | Potency [9] | Potency [10] | Potency [11] | Potency [12] | Potency [13] | Potency [14] | Potency [15] | Potency [16] | Potency [17] | Potency [18] | Potency [19] | Potency [20]

O=[N+]([O-])c1ccc(Oc2ccc([N+](=O)[O-])cc2)cc1
inactive: Potency [1] | Potency [2] | Potency [3] | Potency [4] | Potency [5] | Potency [6] | Potency [7] | Potency [8] | Potency [9] | Potency [10] | Potency [11] | Potency [12] | Potency [13] | Potency [14] | Potency [15] | Potency [16] | Potency [17] | Potency [18] | Potency [19] | Potency [20]

Cc1cccc(N(C)C)c1
inactive: Potency [1] | Potency [2] | Potency [3] | Potency [4] | Potency [5] | Potency [6] | Potency [7] | Potency [8] | Potency [9] | Potency [10] | Potency [11] | Potency [12] | Potency [13] | Potency [14] | Potency [15] | Potency [16] | Potency [17] | Potency [18] | Potency [19] | Potency [20]

CO[Si](OC)(OC)c1ccccc1
inactive: Potency [1] | Potency [2] | Potency [3] | Potency [4] | Potency [5] | Potency [6] | Potency [7] | Potency [8] | Potency [9] | Potency [10] | Potency [11] | Potency [12] | Potency [13] | Potency [14] | Potency [15] | Potency [16] | Potency [17] | Potency [18] | Potency [19] | Potency [20]

Cc1cc(C)c(N=Nc2c(O)c(S(=O)(=O)O)cc3cc(S(=O)(=O)O)ccc23)cc1C
inactive: activity change, negative = cytotoxicity [1] -4.24% [at 8.39 µM] | activity, positive = activation [2] -2.39% [at 8.39 µM] | activity change [3] 0.758% [at 5.22 µM, active compounds read high] | activation [4] 0.221% [at 6.97 µM] | activation [5] -0.909% [at 5.23 µM] | activation [6] -0.355% [at 5.99 µM] | activation [7] 0.887% [at 5.99 µM] | activity change, negative = cytotoxicity [8] 0.236% [at 5.99 µM] | activity change, negative = cytotoxicity [9] -1.53% [at 5.99 µM] | activity change, negative = cytotoxicity [10] -0.59% [at 5.99 µM] | activation [11] 0.0696% [at 5.99 µM] | activity, negative = inhibition [12] -22.1% [at 5.62 µM] | activation [13] -1.44% [at 7.02 µM] | activity, negative = inhibition [14] 26.6% [at 5.58 µM] | activation [15] -0.143% [at 6.97 µM] | activation [16] -0.168% [at 8.39 µM] | activity change, negative = inhibition [17] -0.183% [at 8.39 µM] | activity change, negative = inhibition [18] -5.6% [at 8.39 µM] | activation [19] -2.26% [at 8.39 µM] | activation [20] 4.98% [at 8.39 µM]
